# PKA-R2B activ = activators of PKA-R2B holoenzyme, primary screen, biochemical, fluorescence polarization, Cy5-IP20, human; cAMP-dependent protein kinase catalytic subunit beta (Homo sapiens) + cAMP-dependent …; PKA-R2B holoenzyme dissociation; R2B truncated from residue 108, S112A mutant; 0% DMSO only, 100% 113 µM cGMP; activation, % at 11.4 µM; 340,000 tested, 0.079% active; AID 504700, 2011;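 active = activation above a cutoff set at the mean over all compounds plus 3 SD, cut at about 18% in these data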;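 note: higher means more holoenzyme dissociation and a rise in polarization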
# Target sequence (P31323 whole entry, looked up, other chains not shown, the tested form may be a part): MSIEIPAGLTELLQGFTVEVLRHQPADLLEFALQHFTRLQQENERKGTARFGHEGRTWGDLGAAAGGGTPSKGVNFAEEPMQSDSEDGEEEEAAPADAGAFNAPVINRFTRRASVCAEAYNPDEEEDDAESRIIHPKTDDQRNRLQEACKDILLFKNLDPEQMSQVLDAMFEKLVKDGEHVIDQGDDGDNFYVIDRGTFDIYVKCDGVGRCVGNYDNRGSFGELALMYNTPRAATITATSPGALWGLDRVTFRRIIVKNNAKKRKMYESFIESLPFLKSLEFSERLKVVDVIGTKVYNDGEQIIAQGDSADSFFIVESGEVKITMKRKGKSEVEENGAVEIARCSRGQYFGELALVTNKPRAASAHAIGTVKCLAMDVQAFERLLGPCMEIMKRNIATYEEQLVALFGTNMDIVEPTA
# PKA-R1A act = activators of PKA-R1A holoenzyme, primary screen, biochemical, fluorescence polarization, Cy5-IP20, bovine R1A, mouse PKAc; PKA-R1A dissociation; scaled: DMSO 0%, 113 µM cGMP 100%; activation, % at 11.4 µM; 340,000 tested, 0.083% active; AID 504707, 2011;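 active = percent activation above the mean of all tested compounds plus 3 SD, cut at about 19% in these data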;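 note: higher means more PKAc released from R1A so a rise in polarization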
# JMJD2C inh = inhibitors of GASC-1 histone demethylase, primary screen, biochemical, fluorescence, DELFIA europium; Lysine-specific demethylase 4C (Homo sapiens), Q9H3R0; GST-JMJD2C(1-420) H3K9me3 demethylation; inhibition, % at 2.35 µM; 330,000 tested, 0.069% active;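 active = more than half of a compound's replicate wells show inhibition beyond 50%, single wells judged on their own value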;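 note: signal counts dimethyl H3K9 product captured on neutravidin plate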
# V-ATPase pH = regulators of yeast V-ATPase proton pumping, primary screen, pHLuorin cytosolic pH fluorescence. 350,000 tested, 0.37% active. response, % at 10 µM. AID 504577, 2011. S. cerevisiae; in the data active = response mostly above about 7.3%, no sharp cut-off; inactive = mostly below about 5.4%; note: actives read high
# CR mimetic SO = reduction of superoxide in aged yeast, primary screen, HTS; S. cerevisiae aged cells, superoxide DHE fluorescence; stronger effect = lower value; superoxide response (% of plate mean), % at 10 µM; 330,000 tested, 0.18% active;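 active = superoxide response under a set limit, about three screen SD below normal, cut at about 65% in these data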;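 note: yeast aged for seven days with compound at 30 °C before DHE staining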
# PolyA inh = polyadenylation inhibitors in yeast reporter cells, primary screen, luminescence, S. cerevisiae; S. cerevisiae SKY197-pL101 polyadenylation reporter, beta-gal luminescence; efflux-impaired pdr1/pdr3 knockout yeast; score 100 = 6 SD above DMSO; activity score, % at 12 µM; 300,000 tested, 0.02% active;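 active = lowest replicate activity score at least 50, where 100 means six control SD above control mean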;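 note: yeast exposed to compound for 9 h at 30 °C; higher score means more reporter readthrough which indicates perturbed polyadenylation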
# CR mimetic CP = superoxide lowering in aged yeast cells, confirmation, cherry picked compounds; shares compounds with CR mimetic SO; superoxide response (% of plate), % at 10 µM; S. cerevisiae aging, superoxide DHE fluorescence; stronger effect = lower value; 850 tested, 1% active;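 active = superoxide signal below 65% of the plate average of sample wells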;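 note: cells aged with compound for 7 days at 30 degrees C before staining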
# DHE fluor count = DHE quenching or ROS scavenging interference in aged yeast, artefact control for yeast caloric restriction mimetic project, S. cerevisiae BY4741, flow cytometry; shares compounds with CR mimetic SO; DHE fluorescence; stronger effect = lower value; fluorescence response, % at 10 µM; 850 tested, under 10 active;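 active = fluorescence response below 15%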;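 note: lower means stronger quenching of DHE signal or ROS scavenging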
# Numbers stand for hits; i = inactive; nt = no result given. Hits are enriched below; roughly 0.78% of the tested compounds scored in any of these assays.
SMILES,PKA-R2B activ,PKA-R1A act,JMJD2C inh,V-ATPase pH,CR mimetic SO,PolyA inh,CR mimetic CP,DHE fluor count
C#Cc1ccc([C@H]2C=C(C(=O)NCc3nc4ccccc4[nH]3)O[C@@H](OCc3ccc(CO)cc3)C2)cc1,i,i,i,i,i,i,nt,nt
COc1ccc(N/N=C(\C#N)C(N)=O)cc1,i,i,i,i,48,i,i,i
O=C(Cn1nc(Br)nc1Br)c1ccccc1,i,i,i,i,57,i,i,i
CCCC(=O)Nc1nnc(SCC(=O)N2C(C)CCCC2C)s1 (stereo not given),i,i,i,i,i,i,nt,nt
Cc1ccc(C(NC(=O)N2CCN(C)CC2)C(Cl)Cl)cc1F (stereo not given),i,i,i,i,i,i,nt,nt
C=CCOn1c(=O)c(-c2cccs2)[n+]([O-])c2ccccc21,i,i,i,i,62,i,i,i
C[C@H](N)c1nnc(SCC(N)=O)o1,i,i,i,i,i,i,nt,nt
CCCc1c(NC(=O)Nc2ccc(F)cc2)cnn1-c1ccccc1,i,i,i,i,61,i,i,i
Cc1ccc(S(=O)(=O)N(CC(=O)NCC2CCCO2)Cc2cccc(C)c2)cc1 (stereo not given),i,i,i,i,i,i,nt,nt
Cc1ccc(S(=O)(=O)N2CCN=C2SCc2ccccc2)cc1,i,i,i,i,63,i,i,i
Cc1ccccc1N=Nc1ccc(O)c2ncccc12,i,i,i,i,i,i,nt,nt
Cc1cccc(-n2ncc3c(N4CCCC4)ncnc32)c1,i,i,i,i,i,i,i,i
O=C(NC1CCCC1)c1cc(S(=O)(=O)N2CCCC2)ccc1Cl,i,i,i,i,i,i,nt,nt
CCC(CO)NCc1ccc2c(c1)n(C)c(=O)n2C (stereo not given),i,i,i,i,61,i,i,i
Cc1noc(C)c1S(=O)(=O)N1CCCC(C(=O)NCc2ccccc2Cl)C1 (stereo not given),i,i,i,i,i,i,nt,nt
CCc1c(C)nc2c(-c3ccccc3OC)c(C)[nH]n2c1=O,i,i,i,i,i,i,nt,nt
Cc1cccc(C)c1OCC(=O)NCc1ccccc1,i,i,i,i,46,i,i,i
CCc1c(C)nc2cc(-c3ccccc3)[nH]n2c1=O,i,i,i,i,i,i,i,i
CCOc1ccc(OCCC(=O)N(CCCOC)c2c(N)n(Cc3ccccc3)c(=O)[nH]c2=O)cc1,i,i,i,i,i,i,nt,nt
CCCNC(=O)c1ccc2c(=O)c(O)c(-c3ccc(Cl)c([N+](=O)[O-])c3)[nH]c2c1,i,i,i,i,64,i,i,i
Cc1ccccc1-c1cc2nc(-c3ccc([N+](=O)[O-])cc3)cc(=O)n2[nH]1,i,i,i,i,i,i,nt,nt
COC(=O)c1ccccc1NS(=O)(=O)c1ccc(F)cc1,i,i,i,i,i,i,i,i
CC(=O)O[C@H]1C[C@@H]2CC[C@@H]3[C@H](CC[C@@]4(C)[C@H]3C[C@H]([N+]3(C)CCCCC3)[C@@H]4OC(C)=O)[C@@]2(C)C[C@@H]1N1CCCCC1,nt,nt,i,nt,i,i,i,i
CCC(=O)c1c[nH]c(C(=O)N2CCOCC2)c1,i,i,i,i,i,i,nt,nt
CC1Cc2ccccc2N1C(=O)CSc1nnnn1C(C)C (stereo not given),i,i,i,i,i,i,nt,nt
CC1CCCN(C(=O)CN(C)S(=O)(=O)c2cccc3nsnc23)C1 (stereo not given),i,i,i,i,i,i,nt,nt

# Compound activity (PubChem)
